# ± gives the standard deviation of the averaged measurements.
# Assays:
# DLD1 [1] = assay: cell viability (CellTiter-Glo) relative to plate median (fraction of plate median); higher = more viable cells; details: 5 µM; treatment time 24 h; reporter: 7TFP
# In short: (§1)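 Per-well firefly luciferase or CellTiterGlo luminescence, normalised to the plate median, is what is reported. It was measured in colorectal cancer cells with stable lentiviral TCF/Wnt firefly luciferase reporters after a 24 h treatment with library compounds at a final 5 µM. The mean of two independent replicates is given.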
# HCT116 = assay: as above; details: 5 µM; treatment time 24 h; reporter: TCF4/Wnt
# In short: as §1
# SW480 [2] = assay: as above; details: 5 µM; treatment time 24 h; reporter: 7TFP
# In short: as §1
# DLD1 [3] = assay: TCF/Wnt firefly luciferase reporter signal relative to plate median (fraction of plate median); higher = higher Wnt reporter signal; details: 5 µM; treatment time 24 h; reporter: 7TFP
# In short: as §1
# SW480 [4] = assay: as above; details: 5 µM; treatment time 24 h; reporter: 7TFP
# In short: as §1
Compound,cell viability (DLD1 [1]),cell viability (HCT116),cell viability (SW480 [2]),TCF/Wnt firefly luciferase reporter signal (DLD1 [3]),TCF/Wnt firefly luciferase reporter signal (SW480 [4])
C=CCc1ccc2c(c1)OCO2,0.985 ± 0.021,0.898 ± 0.13,1.06 ± 0.078,0.914 ± 0.16,0.952 ± 0.11
NC(=O)c1ccc(N)nc1,1.1 ± 0.13,1.1,1.01 ± 0.16,1.01 ± 0.067,0.91 ± 0.037
